# Assay results taken from PubChem BioAssay (EPA / NIEHS).
# The source made the active and inactive calls. How the source made its calls, unless noted: active means hit-call score of the fitted dose curve at least 0.9, where 1 is the maximum; inactive means score below 0.9.
# Tests used:
# [1] = CCTE_Deisenroth_H295R-HTRF_384WELL_ESTRADIOL: CCTE's H295R-HTRF Assay Evaluation of Estradiol Concentration, Deisenroth Lab (AID 2284361); details: actives raise or lower the signal
# Outline: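 Estradiol secreted into medium by H295R adrenocortical cells, quantified by HTRF after 48 h dosing over a nine-point 0.001 - 100 uM final range; gain or loss versus DMSO. Parallel ATP-luminescence viability readout; n=5 experiments.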
# [2] = CCTE_Deisenroth_H295R-HTRF_384WELL_TESTOSTERONE: CCTE's H295R-HTRF Assay Evaluation of Testosterone Concentration, Deisenroth Lab (AID 2284373); details: actives raise or lower the signal
# Outline: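 H295R cells were acclimated 24 h, then exposed 48 h to nine concentrations (0.001–100 uM final) in technical triplicate, n=5. Testosterone in conditioned medium was measured by HTRF (em 620/665 nm). Fitting was bidirectional versus DMSO; CellTiter-Glo viability ran on the same plates.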
# [3] = CCTE_Deisenroth_H295R-HTRF_384WELL_CTOX: Cytotoxicity Assessment in CCTE's H295R-HTRF Assay, Deisenroth Lab (AID 2284380; active means hit-call score of the fitted dose curve at least 0.9, where 1 is the maximum)
# Outline: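 Luminescent ATP viability readout (CellTiter-Glo 2.0), multiplexed on plates used for hormone sampling, after 48 h chemical exposure. Human H295R cells; final concentrations 0.001–100 uM in nine steps, technical triplicates, five experiments; DMSO baseline.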
# [4] = Tanguay_ZF_120hpf_MO24: Oregon State University Tanguay Lab 24 Hour Post-fertilization zebrafish Assay for Mortality (AID 2284389)
# Outline: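 Embryo death at 24 hpf was recorded as present or absent in Tropical 5D zebrafish, dechorionated at 4 hpf and dosed statically from 6 hpf (28C, 0.64% DMSO); 5 uM trimethyltin chloride served as positive control.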
# [5] = Tanguay_ZF_120hpf_DP24: Oregon State University Tanguay Lab 24 Hour Post-fertilization zebrafish Assay for Delayed Development (AID 2284390)
# Outline: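 Scored at 24 hpf as a binary present/absent call of delayed development by brightfield, with dead embryos not assessed. Embryos (5D wild type, chorion removed with pronase at 4 hpf) dosed statically from 6 hpf at 28 C in 0.64% DMSO.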
# [6] = Tanguay_ZF_120hpf_CRAN: Oregon State University Tanguay Lab 120 Hour Post-fertilization zebrafish Assay for Craniofacial Malformation (AID 2284397)
# Outline: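 Scoring of craniofacial malformation as a binary endpoint was done at 120 hpf by brightfield microscopy and was not done in dead embryos. Exposure was static, starting at 6 hpf, in dechorionated wild-type embryos held singly at 28C with 0.64% DMSO final.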
# [7] = Tanguay_ZF_120hpf_AXIS: Oregon State University Tanguay Lab 120 Hour Post-fertilization zebrafish Assay for Axial Malformation (AID 2284398)
# Outline: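 Scoring was binary (present or absent) for body-axis defects, judged by brightfield imaging at 120 hpf in surviving larvae. Exposure was static at 28C from 6 hpf in chorion-free 5D wild-type embryos, with 0.64% DMSO vehicle.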
# [8] = Tanguay_ZF_120hpf_MORT: Oregon State University Tanguay Lab 120 Hour Post-fertilization zebrafish Assay for Mortality (AID 2284399)
# Outline: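 Mortality, recorded present/absent via brightfield imaging at 24 and 120 hpf, in 5D zebrafish embryos exposed statically from 6 hpf after pronase chorion removal. Exposure at 28C, 0.64% DMSO vehicle, DMSO baseline.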
# [9] = Tanguay_ZF_120hpf_EDEM: Oregon State University Tanguay Lab 120 Hour Post-fertilization zebrafish Assay for Edema Malformation (AID 2284400)
# Outline: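 Edema recorded as a binary endpoint under brightfield at 120 hpf, excluding embryos that died. Exposure was static, sealed, 28C, from 6 hpf in dechorionated wild-type larvae, final DMSO 0.64%, DMSO as baseline.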
# [10] = Tanguay_ZF_120hpf_MUSC: Oregon State University Tanguay Lab 120 Hour Post-fertilization zebrafish Assay for Muscle Malformation (AID 2284401)
# Outline: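 Scored as a binary brightfield endpoint at 120 hpf, fitted versus DMSO. Single dechorionated wild-type (Tropical 5D) zebrafish embryos per well, statically exposed at 28C from 6 hpf onward with final DMSO 0.64%.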
# [11] = Tanguay_ZF_120hpf_BRN: Oregon State University Tanguay Lab 120 Hour Post-fertilization zebrafish Assay for Brain Region Malformation (AID 2284402)
# Outline: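 Binary brightfield scoring of brain malformation at 120 hpf in 5D wild-type larvae, chorion removed with pronase at 4 hpf. Static exposure began at 6 hpf, 28C, sealed plates, DMSO 0.64% (vol/vol) as vehicle baseline.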
# [12] = Tanguay_ZF_120hpf_TCHR: Oregon State University Tanguay Lab 120 Hour Post-fertilization zebrafish Assay for Touch Responsive (AID 2284403)
# Outline: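 Binary touch-response calls are made at 120 hpf in 5D wild-type zebrafish larvae. These larvae were dechorionated with pronase and exposed singly from 6 hpf in sealed, dark plates at 28 °C with 0.64% DMSO final; dead embryos are excluded.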
# [13] = Tanguay_ZF_120hpf_ANY: Oregon State University Tanguay Lab 120 Hour Post-fertilization zebrafish Assay for Any Mortality and Malformation (AID 2284404)
# Outline: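 Dechorionated Tropical 5D wild-type embryos, one per well from 6 hpf, static exposure in sealed, dark plates at 28C until 120 hpf, 0.64% DMSO final. Brightfield scoring of mortality and malformations as binary presence/absence, pooling 13 morphology endpoints.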
# [14] = CCTE_Padilla_ZF_Score.Craniofacial: CCTE's 144 Hour Post-fertilization zebrafish Assay Score for Craniofacial Malformation, Padilla Lab (AID 2284405)
# Outline: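 Craniofacial defects were scored at 6 dpf by two blinded observers using stereomicroscopy. Exposure of wild-type embryos began at 6–8 hpf in sealed wells of 10% Hanks' solution at 26C, with chemical removed by rinsing at 5 dpf.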
# [15] = CCTE_Padilla_ZF_Score.Edema: CCTE's 144 Hour Post-fertilization zebrafish Assay Score for Edema Malformation, Padilla Lab (AID 2284406)
# Outline: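 Edema scored at 6 dpf by two blinded observers under a stereo microscope, in single outbred wild-type larvae exposed from 6-8 hpf in sealed wells (Hanks', 26C, 14:10 h light) and chemical-free after a 5 dpf rinse.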
# [16] = CCTE_Padilla_ZF_Score.Spine: CCTE's 144 Hour Post-fertilization zebrafish Assay Score for Spine Malformation, Padilla Lab (AID 2284407)
# Outline: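 Spine malformation scored at 6 dpf by two independent blinded observers under stereomicroscope, after static sealed exposure from 6–8 hpf at 26C in Hanks' solution with rinse on 5 dpf. Positive-direction fit against DMSO control.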
# [17] = CCTE_Padilla_ZF_Score.Swim_bladder: CCTE's 144 Hour Post-fertilization zebrafish Assay Score for Swim Bladder Malformation, Padilla Lab (AID 2284408)
# Outline: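 Swim bladder inflation scored at 6 dpf by two blinded observers under a stereo microscope. Exposure ran from 6–8 hpf in sealed wells of 10% Hanks' at 26C, with rinsing at 5 dpf; DMSO served as baseline.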
# [18] = CCTE_Padilla_ZF_Score.Position: CCTE's 144 Hour Post-fertilization zebrafish Assay Score for Position, Padilla Lab (AID 2284409)
# Outline: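 Wild-type zebrafish embryos (with chorions) exposed singly from 6–8 hpf in sealed wells of Hanks' solution at 26C, rinsed at 5 dpf. At 6 dpf, blinded assessors scored abnormal water-column position by brightfield stereomicroscopy, relative to DMSO.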
# [19] = CCTE_Padilla_ZF_Score.Living: CCTE's 144 Hour Post-fertilization zebrafish Assay Score for Viability, Padilla Lab (AID 2284410);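 further: larval death at 6 dpf judged by absent heartbeat or coagulation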
# Outline: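 Mortality at 6 dpf, judged as absent heartbeat or coagulation by two blinded observers, after sealed static exposure beginning at 6–8 hpf at 26C. Larvae were rinsed free of chemical at 5 dpf, and activity was fitted relative to DMSO.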
# [20] = CCTE_Padilla_ZF_Score.General: CCTE's 144 Hour Post-fertilization zebrafish Assay Score for General Malformation, Padilla Lab (AID 2284411)
# Outline: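 Malformation, death and hatching were scored at 6 dpf by two blinded observers under a stereo microscope. Embryos were dosed singly from 6-8 hpf in sealed plates of 10% Hanks' at 26C and rinsed on 5 dpf; DMSO baseline.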
compound,measurement,setting,value
CC(C)(C)C(O)(CCc1ccc(Cl)cc1)Cn1cncn1 (configuration not stated),outcome,[1],inactive
same,AC50,[2],2 µM (active)
O=[N+]([O-])c1ccc(Oc2ccc(Cl)cc2Cl)cc1,outcome,[1],inactive
same,outcome,[2],inactive
same,outcome,[3],inactive
CCNS(=O)(=O)C(F)(F)C(F)(F)C(F)(F)C(F)(F)C(F)(F)C(F)(F)C(F)(F)C(F)(F)F,outcome,[4],inactive
same,outcome,[5],inactive
same,AC50,[6],75.6 µM (active)
same,AC50,[7],70.1 µM (active)
same,outcome,[8],inactive
same,AC50,[9],62.9 µM (active)
same,outcome,[10],inactive
same,outcome,[11],inactive
same,outcome,[12],inactive
same,AC50,[13],62.1 µM (active)
same,outcome,[14],inactive
same,AC50,[15],2.86 µM (active)
same,outcome,[16],inactive
same,AC50,[17],3.57 µM (active)
same,outcome,[18],inactive
same,AC50,[19],22.2 µM (active)
same,AC50,[20],3.11 µM (active)
